Test results: PubChem BioAssay (NCI)
This is part of a sample that, as a whole, favours compounds with a hit. Of some 83,000 tested, about 20% had one in any assay.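 Plates (96-well) were seeded with cells, treated with compound at one concentration, and incubated for 48 hours before percent growth was determined.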 A number with no mark means an inactive call. The source made the active and inactive calls. Rule for the calls: active = growth percent below 10; inactive = the rest.

Columns and labels:
Experiment in all cases: NCI-60 one-dose screen, 48 h (100 = growth as untreated, 0 = no growth, -100 = all killed)
Details in all cases: 10 µM unless noted
HCT-15 colon = test system: HCT-15 colon
HT29 colon = test system: HT29 colon
SNB-75 CNS = test system: SNB-75 CNS
SNB-19 CNS = test system: SNB-19 CNS
U251 CNS = test system: U251 CNS
PC-3 prostate = test system: PC-3 prostate
SK-MEL-5 melanoma = test system: SK-MEL-5 melanoma
UACC-62 melanoma = test system: UACC-62 melanoma
LOX IMVI melanoma = test system: LOX IMVI melanoma
SK-MEL-28 melanoma = test system: SK-MEL-28 melanoma

SMILES | growth (HCT-15 colon) | growth (HT29 colon) | growth (SNB-75 CNS) | growth (SNB-19 CNS) | growth (U251 CNS) | growth (PC-3 prostate) | growth (SK-MEL-5 melanoma) | growth (UACC-62 melanoma) | growth (LOX IMVI melanoma) | growth (SK-MEL-28 melanoma)
COc1ccc(/C=C\c2cc(OC)c(OC)c(OC)c2)c(NS(=O)(=O)c2ccc(F)cc2)c1O | 6.21% (active) | 12.5% | 34.9% | 37.4% | 19.1% | 31.3% | -28.4% (active) | 40.1% | 19.3% | 63.2%
COc1cc(C=Nc2cc(Cl)cc(Cl)c2)ccc1N(CCCl)CCCl | 96.2% | 81.5% | 84.1% | 89.8% | 86.9% | 63.1% | 93.9% | 82.9% | 78.7% | 104%
COc1cc(NCCCN=C(N)N)c2ncccc2c1 | 98.6% | 83.9% | 73.4% | 81.8% | 58.5% | 83.7% | 72.1% | 90.3% | 104% | 99.6%
CC[C@H](C)[C@H](NC(=O)c1cccn1C)C(=O)N(C)[C@H](C[C@@H](OC(C)=O)c1nc(C(=O)N[C@@H](Cc2ccccc2)C[C@H](C)C(=O)OC)cs1)C(C)C | 12% | -18.1% (active) | 33.4% | 35.4% | 12.3% | 21.2% | -29.1% (active) | 40.4% | 15.2% | 68.8%
c1cnc2[nH]cc(-c3csc(-c4cn(CCCCN5CCOCC5)c5ccccc45)n3)c2c1 | 5.17% (active) | -44.6% (active) | 35.4% | 57.5% | 20% | 25.9% | 51.2% | 68.9% | 20.8% | -71.1% (active)
COc1ccc(N(CC(=O)NCCC[Te]c2ccccc2)C(=O)CNC(=O)OC(C)(C)C)cc1 | 11.3% | -36.8% (active) | 57.9% | 33% | 12.4% | 8.59% (active) | 41.4% | 89.2% | 17.6% | 105%
Cc1cc(C)c(CBr)c(C)c1 | 108% | 100% | 106% | 110% | 95.3% | 94% | 97.7% | 102% | 101% | 106%
CCC[CH2][Sn]([CH2]CCC)([CH2]CCC)[O]c1ccc(Cl)cc1Cl | -62.5% (active) | -52.3% (active) | -93.6% (active) | -81% (active) | -74% (active) | -70% (active) | -99.8% (active) | -88.4% (active) | -81.4% (active) | -96.9% (active)
Cc1ccc2c(C(C[N+](=O)[O-])c3cccs3)c(-c3ccccc3)[nH]c2c1 (stereo not given) | 20% | 9.87% (active) | -37.2% (active) | 37.8% | 21% | 28% | 36.3% | 38.3% | 31.7% | 49.4%
CC(=O)O[C@H](C[C@H](C(C)C)N(C)C(=O)[C@@H](NC(=O)[C@H]1CCCCN1C)C(C)C)c1cccc(C(=O)N[C@@H](Cc2ccccc2)C[C@H](C)C(=O)O)n1 | 9.65% (active) | 2.72% (active) | 27.6% | 22.4% | 10.9% | 26.4% | -39.2% (active) | 36.3% | 14.6% | 65%
CC1(C)[C@H](O)[C@H](F)C[C@@]2(C)Oc3ccc(C(=O)Nc4ccc5c(c4)NC(=O)C54CCN(CCCCC#N)CC4)cc3C[C@H]12 | 45.7% | 16% | 46.8% | 32.2% | 10.6% | 24.4% | -60.7% (active) | -24.4% (active) | 7.04% (active) | 4.12% (active)
CCCCCCCC[n+]1ccc2ccccc2c1 | 99.7% | 42.4% | 69.4% | 53.8% | 66% | 35% | -19.4% (active) | 25.5% | 63.6% | 61.2%
CCC1(C)CC(CCNCc2ccccc2O)(c2ccc(C)cc2)CCO1 (stereo not given) | 98.3% | 107% | 91.8% | 102% | 99.1% | 99.1% | 97.7% | 103% | 99.8% | 106%
COc1ccc(/C=C\c2cc(OC)c(OC)c(OC)c2)c(NS(=O)(=O)c2ccc(C)cc2)c1O | 15.1% | 17.4% | 41.6% | 48.1% | 20.7% | 36.3% | -42.3% (active) | 53% | 18.3% | 61.7%
CC12CCC=CC1CCC1C2CCC2(C)C(c3ccc(=O)oc3)CCC12O (stereo not given) | -71.7% (active) | -66.5% (active) | -56.7% (active) | -99.9% (active) | -77.2% (active) | -19.6% (active) | -56.6% (active) | -65.4% (active) | -83.8% (active) | -31.1% (active)
CC[C@H](C)[C@H](NC(=O)[C@H]1CCCCN1C)C(=O)N(C)[C@H](C[C@@H](O)c1nc(C(=O)N[C@@H](Cc2ccccc2)C[C@H](C)C(=O)O)cs1)C(C)C | 96.5% | 83.1% | 59.7% | 65.2% | 52.9% | 81.2% | 63.7% | 41.1% | 52.2% | 82.8%
COC(=O)[C@@H](C)C[C@H](Cc1ccccc1)NC(=O)c1nc([C@@H](C[C@H](C(C)C)N(C)C(=O)[C@@H](NC(=O)[C@H]2C[C@H](O)CCN2C)C(C)C)OC(C)=O)sc1C(C)C | 2.8% (active) | -15.3% (active) | -9.05% (active) | 16.5% | 7.85% (active) | 21.5% | -24% (active) | 31.3% | 8.19% (active) | 44.8%
CCCCCSC1C2C(=O)C(Br)=CC13CCNc1c(O)c4c5c(c13)=[N+]2CCC=5C=N4 (stereo not given) | -47.6% (active) | -31.8% (active) | -88.8% (active) | -65.5% (active) | -73.3% (active) | -0.922% (active) | -95.2% (active) | -51.2% (active) | -71% (active) | -18.2% (active)
